# Reference: PubChem BioAssay
# Several values for one entry are separate records, joined by “and”; a condition that tells them apart may be missing. Equal values may be shown once. Activity calls are given as the source filed them. Rule as the data show it, unless noted: active = inhibition above about 80%; inactive = the rest.
# How the values were obtained:
# [1] = LFS_MB_P medulloblastoma growth inhibition, cell-based, chromothripsis tumors, cisplatin or BGB combos (AID 1671449); settings: LFS_MB_P medulloblastoma cells;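 also: cells exposed for 96 hours; 0% = vehicle DMSO and 100% = killing by high DMSO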
# [2] = HDN33 neuroblastoma growth inhibition, cell-based, chromothripsis tumors, cisplatin or BGB combos (AID 1671450); settings: HDN33 neuroblastoma cells, stronger effect = higher value;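 also: cells exposed to compound for four days; 0% = vehicle DMSO and 100% = cell killing by high DMSO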
# [3] = ICB984 medulloblastoma cell growth inhibition, synergistic combos for chromothripsis tumors, cisplatin or BGB combos (AID 1671451; call rule not given here;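 also: cells exposed for 96 hours before readout; 0% = vehicle DMSO and 100% = killing by high DMSO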); settings: ICB984 medulloblastoma cells, drug combinations, stronger effect = higher value
# [4] = LFS_MB_1R medulloblastoma cell growth inhibition, synergistic combos for chromothripsis tumors, cisplatin or BGB combos (AID 1671452); settings: LFS_MB_1R medulloblastoma cells, stronger effect = higher value;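 also: cells exposed for 96 hours before readout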
# [5] = HTB85 osteosarcoma cell growth inhibition, synergistic combos for chromothripsis tumors, BGB or cisplatin IC20 combos (AID 1671453); settings: HTB85 osteosarcoma cells, drug combinations, stronger effect = higher value;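 also: cells exposed for 96 hours before readout; 0% = vehicle DMSO and 100% = high DMSO killing control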
# [6] = CRL2098 osteosarcoma cell growth inhibition, synergistic combos for chromothripsis tumors, BGB or cisplatin IC20 combos (AID 1671454); settings: CRL2098 osteosarcoma cells, drug combinations, stronger effect = higher value;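 also: cells exposed for 96 h before readout; 0% = vehicle DMSO and 100% = killing by high DMSO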
# [7] = HD-MB03 medulloblastoma cell growth inhibition, synergistic combos for chromothripsis tumors, BGB or cisplatin IC20 combos (AID 1671455; in the data active = inhibition above about 83%;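 also: 0% = vehicle DMSO and 100% = high DMSO as cytotoxic control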); settings: HD-MB03 medulloblastoma cells, stronger effect = higher value
# [8] = UWB1.289 ovarian carcinoma cell growth inhibition, synergistic combos for chromothripsis tumors, BGB or cisplatin combos (AID 1671456); settings: UWB1.289 ovarian carcinoma cells, stronger effect = higher value;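 also: cells exposed to compound for four days; 0% = vehicle DMSO and 100% = killing by high DMSO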
# [9] = LFS_MB_2R medulloblastoma cell growth inhibition, synergistic combos for chromothripsis tumors, cisplatin combos (AID 1671457); settings: LFS_MB_2R medulloblastoma cells, stronger effect = higher value;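 also: cells exposed to compound for four days before readout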
# [10] = MDA-MB-436 breast carcinoma cell growth inhibition, synergistic combos for chromothripsis tumors, BGB or cisplatin combos (AID 1671458; call rule not given here;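 also: cells exposed for 96 hours; 0% = vehicle DMSO and 100% = killing by high DMSO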); settings: MDA-MB-436 breast carcinoma growth inhibition, drug combinations, stronger effect = higher value
# [11] = UWB1.289_BRCA1 ovarian cancer growth, cell-based, BGB or cisplatin combinations (AID 1671459); settings: UWB1.289 BRCA1 ovarian carcinoma, drug combinations, stronger effect = higher value
# [12] = human astrocyte viability loss, single and combined drugs, cytotoxicity control for chromothriptic childhood tumor combination screen, cell-based, BGB or cisplatin IC20 combos (AID 1671460); settings: Human astrocytes, drug combinations, stronger effect = higher value;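 also: cells exposed to compounds for 96 hours before viability readout; 0% = vehicle and 100% = killing control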
# [13] = growth inhibition of BT084 medulloblastoma cells, cell-based, ICGC_MB145, cisplatin and BGB IC40 combos (AID 1671461); settings: drug combinations, stronger effect = higher value;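 also: cells exposed to drugs for 96 hours; 0% = vehicle DMSO and 100% = high DMSO full killing control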
# [14] = growth inhibition of RCMB18 medulloblastoma cells, cell-based, cisplatin and BGB IC40 combos (AID 1671462); settings: stronger effect = higher value;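 also: cells exposed to compound for four days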
# [15] = growth inhibition of CRL1545 osteosarcoma cells, cell-based, cisplatin and BGB IC20 combos (AID 1671464); settings: stronger effect = higher value;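 also: cells exposed to compound for 96 hours before readout; 0% = vehicle DMSO and 100% = high DMSO killing control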
# [16] = measured here: combination with BGB IC40, at 0.05 µM
# [17] = measured here: with BGB IC20 combination, at 0.5 µM
# [18] = measured here: with cisplatin IC20 combination, at 0.5 µM
# [19] = measured here: combination with cisplatin, at 0.5 µM
# [20] = measured here: combination with cisplatin, at 5 µM
smiles,measurement,setting,value
CCCCNNC(=O)c1ccc(Br)cc1,inhibition,"[1]; at 0.5 µM, stronger effect = higher value",-28.6% (inactive) and -13.6% (inactive)
same,inhibition,"[1]; measured here: combination with BGB IC20, at 0.005 µM",-3.01% and -23.3%
same,inhibition,"[1]; measured here: combination with BGB IC40, at 0.005 µM",-22.6% and -43.3%
same,inhibition,[1]; [16],-0.924% and -28%
same,inhibition,"[1]; measured here: combination with cisplatin, at 0.5 µM, stronger effect = higher value",-32% and -11.5%
same,inhibition,"[1]; measured here: combination with cisplatin, at 5 µM, stronger effect = higher value",-36.2% and 31.8%
same,inhibition,"[2]; BGB combo, at 5 µM",-6.55% and 1.44%
same,inhibition,[2]; at 0.5 µM,0.02% (inactive) and -19.7% (inactive)
same,inhibition,"[2]; cisplatin combo, at 5 µM",13.1% and 50.6%
same,inhibition,[2]; [17],3.17% and -28.2%
same,inhibition,[2]; [18],-1.75% and -2.85%
same,inhibition,"[2]; single agent, at 5 µM",4.48% and -2.92%
same,inhibition,"[3]; BGB IC20 combo, at 0.005 µM",-0.717% and -27.2%
same,inhibition,"[3]; BGB IC40 combo, at 0.005 µM",-41.6% and -37.1%
same,inhibition,"[3]; BGB IC40 combo, at 0.05 µM",-16% and 7.68%
same,inhibition,[3]; at 0.5 µM,-18.8% (inactive) and -23.4% (inactive)
same,inhibition,"[3]; cisplatin combo, at 0.05 µM",-20.6% and 3.05%
same,inhibition,"[3]; cisplatin combo, at 0.5 µM",-33.8% and -35%
same,inhibition,"[3]; cisplatin combo, at 5 µM",-37.9% and -23%
same,inhibition,"[3]; measured here: 5 uM single agent, at 5 µM",-7.59% and -16.8%
same,inhibition,[4]; at 0.5 µM,-6.14% (inactive) and -24.9% (inactive)
same,inhibition,[4]; [16],-4.43% and -39.3%
same,inhibition,[4]; [19],15.7% and -27.4%
same,inhibition,[4]; [20],-45.3% and 33.7%
same,inhibition,[5]; at 0.5 µM,-6.38% (inactive) and -12% (inactive)
same,inhibition,"[5]; measured here: with BGB IC20, at 0.5 µM",-9.67% and -6.58%
same,inhibition,"[5]; measured here: with BGB IC20, at 5 µM",-16.5% and 39.7%
same,inhibition,"[5]; measured here: with cisplatin IC20, at 0.5 µM",-16.9% and -17.5%
same,inhibition,"[5]; measured here: with cisplatin IC20, at 5 µM",-4.96% and 37.1%
same,inhibition,"[5]; single agent, at 5 µM",0.402% and 2.14%
same,inhibition,[6]; at 0.5 µM,-42.1% (inactive) and -78.1% (inactive)
same,inhibition,"[6]; measured here: combination with BGB at IC20, at 0.5 µM",-11% and -84.3%
same,inhibition,"[6]; measured here: combination with cisplatin at IC20, at 0.5 µM",-47% and -80.1%
same,inhibition,[7]; at 0.5 µM,-7.76% (inactive) and -11.7% (inactive)
same,inhibition,"[7]; measured here: combo with BGB at IC20, at 0.5 µM",-11.6% and -15%
same,inhibition,"[7]; measured here: combo with cisplatin at IC20, at 0.5 µM",-8.41% and -15%
same,inhibition,[8]; at 0.5 µM,-8.32% (inactive) and -3.86% (inactive)
same,inhibition,"[8]; measured here: inhibition with BGB combination, at 0.05 µM",-23.9% and -19.8%
same,inhibition,"[8]; measured here: inhibition with cisplatin combination, at 0.05 µM",-10.7% and -18.7%
same,inhibition,[9]; at 0.5 µM,-9.05% (inactive) and -20.7% (inactive)
same,inhibition,[9]; [19],-22% and -6.47%
same,inhibition,[9]; [20],-14.2% and 13.9%
same,inhibition,[10]; at 0.5 µM,-12.3% (inactive) and -16% (inactive)
same,inhibition,"[10]; measured here: BGB combination, at 0.5 µM",-20.8% and -8.47%
same,inhibition,"[10]; measured here: BGB combination, at 5 µM",-14.9% and -12.9%
same,inhibition,"[10]; measured here: cisplatin combination, at 0.5 µM",-6.74% and -30.9%
same,inhibition,"[10]; measured here: cisplatin combination, at 5 µM",-0.941% and -3.8%
same,inhibition,"[11]; BGB combination, concentration series, at 5 µM",6.4% and 33.8%
same,inhibition,[11]; at 0.5 µM,-7.63% (inactive) and -13.8% (inactive)
same,inhibition,"[11]; cisplatin combination, concentration series, at 5 µM",26% and 52.3%
same,inhibition,[12]; at 0.5 µM,8.76% (inactive) and -0.16% (inactive)
same,inhibition,"[12]; measured here: combo with BGB IC20, at 0.5 µM",10.6% and 7.19%
same,inhibition,"[12]; measured here: combo with cisplatin IC20, at 0.5 µM",16.8% and 11.7%
same,inhibition,[13]; at 0.5 µM,-6.87% (inactive) and -6.41% (inactive)
same,inhibition,"[13]; cisplatin combination, at 0.5 µM",-5.88% and 9.41%
same,inhibition,"[13]; cisplatin combination, at 5 µM",5.88% and 9.57%
same,inhibition,"[13]; measured here: BGB IC40 combination 0.05 uM, at 0.05 µM",-2.71% and -30.8%
same,inhibition,"[13]; single agent, at 5 µM",3.58% and 5.96%
same,inhibition,[14]; at 0.5 µM,-14.6% (inactive) and -4.43% (inactive)
same,inhibition,"[14]; cisplatin combo, at 5 µM",-8.38% and 43.4%
same,inhibition,"[14]; measured here: BGB IC40 combination, at 0.05 µM",-7.86% and -8.38%
same,inhibition,[14]; [19],-0.38% and 8.6%
same,inhibition,"[14]; single agent, at 5 µM",-15.8% and 24%
same,inhibition,[15]; at 0.5 µM,-8.18% (inactive) and -0.65% (inactive)
same,inhibition,[15]; [17],-10.3% and -18.8%
same,inhibition,[15]; [18],-7.12% and 6.96%
same,inhibition,"[15]; single agent, at 0.05 µM",-17.3% and -29.7%
same,inhibition,"[15]; single agent, at 5 µM",-21.8% and -15.7%
